RGS4 inh: Inhibitors of Regulator of G Protein Signaling (RGS) 4: qHTS; Transcreener GDP fluorescence polarization, RGS4-accelerated GTP hydrolysis; Potency, µM (top dose mostly 114 µM), hits mostly inhibitors; 390,000 tested, 0.039% active; AID 504845, 2011; further: nearly all actives have a fitted effect of over 75% in size
Target sequence (P49798 whole entry, looked up): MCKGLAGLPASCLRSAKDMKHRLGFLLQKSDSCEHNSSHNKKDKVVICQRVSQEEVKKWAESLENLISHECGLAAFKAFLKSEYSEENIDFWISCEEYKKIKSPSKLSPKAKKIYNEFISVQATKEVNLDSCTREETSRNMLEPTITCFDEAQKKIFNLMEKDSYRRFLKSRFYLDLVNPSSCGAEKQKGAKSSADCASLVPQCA
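MLSMR compounds (23 nl, pin-transferred) preincubated 10 min at room temperature with a 500nM (2x) first reagent, then RGS4 at 900nM (2x) plus Transcreener GDP mix added; fluorescence polarization (620/688 nm) read before and after 90 min at 30 °C.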
D3 ag: qHTS of D3 Dopamine Receptor Agonist: qHTS | D(3) dopamine receptor (Homo sapiens), P35462 | D3R DiscoveRx beta-arrestin cells, luminescence, 90 min | max activation, % | 410,000 tested, 0.58% active | AID 652048, 2013; in the data active means max activation above about 30%
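Cells at 1500/well, incubated overnight, then treated with pinned compounds (dopamine as control) for 90 min at 37 degrees C. DiscoveRx reagent added for 30 - 60 minutes at room temperature; luminescence read.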
B2AR arrestin: qHTS assay of beta-arrestin-biased ligands of beta2-adrenergic receptor; Beta-2 adrenergic receptor (Homo sapiens), P07550; Potency, µM (highest dose often 46.1 µM), most hits filed as activators; AID 492947, 2010; 330,000 tested, 0.02% active; beta-arrestin recruitment to beta2AR, cell-based reporter; further: nearly all actives have a fitted effect of over 65% in size
Target sequence (P07550 whole entry, looked up): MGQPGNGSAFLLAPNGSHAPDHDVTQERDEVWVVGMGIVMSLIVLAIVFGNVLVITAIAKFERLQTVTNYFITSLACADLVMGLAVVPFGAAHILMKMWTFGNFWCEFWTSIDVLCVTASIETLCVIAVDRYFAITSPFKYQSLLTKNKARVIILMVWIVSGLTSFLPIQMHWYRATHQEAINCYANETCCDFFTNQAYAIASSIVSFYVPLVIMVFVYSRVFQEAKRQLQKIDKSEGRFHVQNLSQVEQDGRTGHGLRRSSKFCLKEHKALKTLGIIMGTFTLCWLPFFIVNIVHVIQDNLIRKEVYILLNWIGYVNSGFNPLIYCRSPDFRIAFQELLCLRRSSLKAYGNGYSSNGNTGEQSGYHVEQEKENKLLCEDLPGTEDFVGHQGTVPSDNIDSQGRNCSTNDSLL
PTHR1 agonist: qHTS for PTHR1 Agonists: Primary Screen; AID 743266, 2014; HEK293 GP2 PTHR1 cells, GloSensor cAMP luminescence, 1 h; 410,000 tested, 0.075% active; Potency, µM (doses to about 115 µM), usual class: activators; Parathyroid hormone/parathyroid hormone-related peptide receptor (Homo sapiens), Q03431; further: nearly all actives have a fitted effect of over 55% in size
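HEK-293-derived GP2 cells expressing PTHR1 and a GloSensor cAMP reporter, 3,000/well, plated overnight, given luciferin plus IBMX (each 0.5 mM as added) for 1 h at 37 °C, then compound for 1 h at 37 °C. Luminescence was read after 15 min at room temperature.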
D3 antag: qHTS of D3 Dopamine Receptor Antagonist: qHTS; D(3) dopamine receptor (Homo sapiens), P35462; D3R cells, DiscoveRx beta-arrestin luminescence, antagonist mode; active compounds read low; max response, negative = inhibition, %; 360,000 tested, 2.5% active; AID 652054, 2013; in the data active means max response below about -50%; inconclusive means no clear call, values can overlap the other calls
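Cells plated overnight at 1500 cells/well, then exposed to library compounds with dopamine controls for 90 minutes at 37 degrees C. DiscoveRx reagent added for 30–60 minutes at room temperature; luminescence read, quantitative HTS format.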
BRCA1 expr up: qHTS Assay to Identify Small Molecule Activators of BRCA1 Expression; AID 624202, 2012; 380,000 tested, 1.1% active; MCF7-BRCA1-FFLuc reporter, luminescence, 48 h; response scale: scaled: vehicle 0%, 10 µM genistein 100%; Potency, µM (highest dose often 46.1 µM), hits mostly activators; further: nearly all actives have a fitted effect of over 80% in size
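Reporter cells (MCF7, BRCA1 promoter-firefly luciferase) received library compounds across a concentration series for 48 h. End-point luminescence was measured and concentration-effect curves derived after normalization.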
A number is an active result; – = inactive; ? = inconclusive; · = not tested or not shown; ! = not active in a repeat; [ ] = dose if it differs, or a comment. Hits are enriched below; roughly 3.7% of the tested compounds scored in any of these assays. Unless noted, the call rests on the fitted dose curve; in most records, active means well fitted curve in the direction sought with a large enough effect; inconclusive means small, poorly fitted or top-dose-only effect, or another doubt; inactive means no such curve, though single readings can be large; an effect the other way counts as inactive or inconclusive.

SMILES | RGS4 inh | D3 ag | B2AR arrestin | PTHR1 agonist | D3 antag | BRCA1 expr up
CC(C)CCNC(=O)COc1ccc2c(c1)C(=O)CC(C)(C)O2 | –[11.4 µM] | – | – | – | – | –
O=C(Nc1ccccc1)c1ccn[nH]1 | – | – | – | – | – | 7.08µM
CCn1nnc2cc(C(=O)Nc3ccc(Cl)cc3C)ccc21 | – | – | · | – | · | ·
Cc1ccc(NC(=O)CN2C(=O)CC(c3ccco3)Sc3ccccc32)cc1Cl (stereo not given) | – | – | · | – | · | –
COc1cccc(CN2CCC(N(CCc3ccccc3)Cc3ccccc3)CC2)c1OC | – | – | – | – | -85 | –
O=C1C(Cl)=C(N2CCOCC2)C(=O)N1c1ccc(Br)cc1 | ? | – | – | – | -69 | –
O=C(CN1CCOCC1)Nc1ccc2c(c1)OCCO2 | – | – | – | – | – | –
COc1cc(OC)c2c(-c3ccccc3)cc(=O)oc2c1C(CCN1CCN(c2ccccc2)CC1)c1ccc(N(C)C)cc1 (stereo not given) | – | – | – | – | -62.3 | –
CCN(CC)CCSc1nc2ccccc2n1Cc1ccccc1 | – | – | – | – | -54 | –
Cn1c(=O)[nH]c(=O)c2c1nc1n2CCN1c1ccccc1 | – | 44.6 | · | – | · | –
COc1ccc(/C(N)=N/OC(=O)c2cccs2)cc1OC | – | – | – | – | – | 8.91µM
CCOc1ccc(C2(C)CC(=O)N(C)C2=O)cc1 (stereo not given) | – | – | – | – | – | –
CC1CCC(NC(=O)c2ccc3c(c2)N(Cc2ccccc2F)C(=O)c2ccccc2S3=O)CC1 (stereo not given) | – | – | · | – | · | –
O=C(CSc1nc2c([nH]c3ccccc32)c(=O)n1-c1cccc(Cl)c1)N1CCCC1 | – | – | · | – | · | –
CC(=O)c1ccc(OCC(=O)Nc2c(C)nn(-c3ccccc3)c2C)cc1 | – | – | – | – | – | –
CCOc1ccc(NC(=O)N2CCC(CN3CCc4ccccc4C3)CC2)cc1 | – | – | · | – | · | ·
CCN(Cc1ccccc1)Cc1ccc(OCc2ccccc2)cc1 | – | – | – | – | -84 | –
CCCn1c(C)cc(/C=C(\C#N)C(=O)OCC(=O)N(CC)c2c(N)n(Cc3ccccc3)c(=O)[nH]c2=O)c1C | – | – | · | – | – | –
O=C(Nc1cccc(Cl)c1)c1ccccc1 | – | – | – | – | – | ?
CCN(C[C@H]1N[C@@](C)(C(=O)OC)[C@H]2C(=O)N(C)C(=O)[C@@H]12)C(=O)Nc1ccc(Cl)cc1 | – | – | – | – | – | –
COP(=O)(OC)OC(C(=O)c1ccccc1)c1ccc(Cl)cc1 (stereo not given) | · | – | · | – | – | ·
COc1cccc(C(=O)N[C@@H](CCSC)c2nc3ccccc3[nH]2)c1 | – | – | – | – | – | –
N#Cc1c(-c2ccc(Cl)cc2)cc(-c2cccs2)nc1SCC(=O)O | ? | – | – | – | – | –
CC(=O)c1ccc(NC(=O)CCc2c(C)nc3cc(-c4ccc(Cl)cc4)nn3c2C)cc1 | – | – | · | – | · | –
Cc1ccc(/C(N)=N/OC(=O)c2ccco2)cc1 | – | – | – | – | – | –
SMILES | RGS4 inh | D3 ag | B2AR arrestin | PTHR1 agonist | D3 antag | BRCA1 expr up
CC(C)CN1C(=O)C(=O)N(CC(=O)NCc2ccc3c(c2)OCO3)C1=O | – | – | – | – | -52 | –
CCc1c(C)nc2cc(-c3ccc(OC)c(OC)c3)nn2c1NCC1CC1 | – | 38 | – | – | – | –
C=CCc1c(C)nc2c(-c3ccccc3)cnn2c1N1CCOCC1 | – | – | – | – | – | 2.24µM
O=C(Cc1ccc(F)cc1)c1ccc(O)cc1O | – | – | – | – | – | 12.6µM
Cc1ccc2c(CNCc3cccs3)c(C(=O)O)n(Cc3ccc(F)cc3)c2c1 | – | – | · | – | · | –
Cc1cc(C(=O)NCc2csc(-c3ccccc3)n2)no1 | – | – | – | – | – | 10µM
Brc1ccc(-c2nc(-c3cccnc3)no2)o1 | – | – | – | – | – | 3.98µM
CN(C)c1ccc(CNC(=O)C2(C)Cc3c(-c4cccc(C(F)(F)F)c4)ccnc3O2)cc1 (stereo not given) | · | – | · | – | -84.1 | –
C[C@H](CO)N1C[C@H](C)[C@@H](CN(C)S(=O)(=O)c2ccccc2)Oc2ccc(NC(=O)Nc3ccc(C(F)(F)F)cc3)cc2C1=O | – | – | – | – | – | –
CCN1CCN(Cc2cccc(Oc3ccccc3)c2)CC1 | – | – | – | – | -52 | –
CC(=O)c1ccc(NC(=O)c2cccc(NC(=O)c3ccccc3)c2)cc1 | – | – | – | – | – | –
Cc1ccc(COn2c(-c3ccc(Cl)cc3)nc3ccc([N+](=O)[O-])cc32)cc1 | – | – | – | – | – | 10µM
Cc1nn2cc(-c3ccccc3)nc2s1 | – | – | – | – | – | –
CC(=O)c1cccc(Nc2cc(C)nc3nc(Cc4ccccc4)nn23)c1 | – | – | · | – | · | –
O=C(c1ccc(=O)oc1)N1CCCc2ccccc21 | – | – | – | – | -63 | –
O=C(Cn1nnc(-c2ccccc2)n1)N/N=C/c1cc([N+](=O)[O-])c(Cl)cc1Cl | – | – | – | – | – | –
O=C(CCc1ccccc1)Nc1ccc(N2CCCCC2)cc1 | – | – | – | – | – | 11.2µM
CCC(CC)C(=O)OCc1cc(=O)n2nc(C3CC3)sc2n1 | – | 45 | · | – | · | –
CCC(=O)Nc1ccc2oc(-c3cccnc3)nc2c1 | – | – | – | – | – | 10µM
Cc1cccc(N2CCN(CC(O)COCc3cccs3)CC2)c1C (stereo not given) | – | 58 | – | – | – | –
O=Cc1ccc(O)c2ncccc12 | – | – | 6.3µM | – | -83 | –
CC(C)/C=C/CN1CCN(CCCc2ccccc2)C(CCO)C1 (stereo not given) | – | – | – | – | -63 | –
CCc1ccc(C(=O)c2cn(CC(=O)Nc3ccc(F)cc3)c3ccc(F)cc3c2=O)cc1 | – | – | · | – | · | –
O=c1c2cc(-c3ccccc3)sc2ncn1/N=C/c1ccco1 | – | – | – | – | – | 11µM
CCOc1ccc2c(c1)c(N=Nc1cccc(C(=O)O)c1)c(O)n2C | – | – | – | – | – | 10µM
Cc1oc(-c2cccc(Cl)c2)nc1CN1CCC(C(=O)NC2CC2)CC1 | – | – | – | – | – | –
CN1CCCN(CC(O)COCc2cccs2)CC1 (stereo not given) | – | – | – | – | – | –

Screens: PubChem, National Center for Advancing Translational Sciences (NCATS)
